Our source for the Percent Effect values is ChEMBL document CHEMBL3988442, “University of Dundee, Small-Polar-MMV Screening Library” (2021).

What all share (set-up): scale not given: direction of the effect not stated beside the values
Experiment [1] deals with Protein translocase subunit SecA (Escherichia coli (strain K12)) (UniProt P10408). The experiment in a line: Assay to Identify E. coli SecA ATPase Inhibitors. The experiment is classed as functional. As to conditions: 30 µM.
The target in experiment [2] is T1, Ubiquitin-activating enzyme e1, putative (Leishmania donovani (strain BPK282A1)) (UniProt E9BSI1).
T1 sequence (whole entry): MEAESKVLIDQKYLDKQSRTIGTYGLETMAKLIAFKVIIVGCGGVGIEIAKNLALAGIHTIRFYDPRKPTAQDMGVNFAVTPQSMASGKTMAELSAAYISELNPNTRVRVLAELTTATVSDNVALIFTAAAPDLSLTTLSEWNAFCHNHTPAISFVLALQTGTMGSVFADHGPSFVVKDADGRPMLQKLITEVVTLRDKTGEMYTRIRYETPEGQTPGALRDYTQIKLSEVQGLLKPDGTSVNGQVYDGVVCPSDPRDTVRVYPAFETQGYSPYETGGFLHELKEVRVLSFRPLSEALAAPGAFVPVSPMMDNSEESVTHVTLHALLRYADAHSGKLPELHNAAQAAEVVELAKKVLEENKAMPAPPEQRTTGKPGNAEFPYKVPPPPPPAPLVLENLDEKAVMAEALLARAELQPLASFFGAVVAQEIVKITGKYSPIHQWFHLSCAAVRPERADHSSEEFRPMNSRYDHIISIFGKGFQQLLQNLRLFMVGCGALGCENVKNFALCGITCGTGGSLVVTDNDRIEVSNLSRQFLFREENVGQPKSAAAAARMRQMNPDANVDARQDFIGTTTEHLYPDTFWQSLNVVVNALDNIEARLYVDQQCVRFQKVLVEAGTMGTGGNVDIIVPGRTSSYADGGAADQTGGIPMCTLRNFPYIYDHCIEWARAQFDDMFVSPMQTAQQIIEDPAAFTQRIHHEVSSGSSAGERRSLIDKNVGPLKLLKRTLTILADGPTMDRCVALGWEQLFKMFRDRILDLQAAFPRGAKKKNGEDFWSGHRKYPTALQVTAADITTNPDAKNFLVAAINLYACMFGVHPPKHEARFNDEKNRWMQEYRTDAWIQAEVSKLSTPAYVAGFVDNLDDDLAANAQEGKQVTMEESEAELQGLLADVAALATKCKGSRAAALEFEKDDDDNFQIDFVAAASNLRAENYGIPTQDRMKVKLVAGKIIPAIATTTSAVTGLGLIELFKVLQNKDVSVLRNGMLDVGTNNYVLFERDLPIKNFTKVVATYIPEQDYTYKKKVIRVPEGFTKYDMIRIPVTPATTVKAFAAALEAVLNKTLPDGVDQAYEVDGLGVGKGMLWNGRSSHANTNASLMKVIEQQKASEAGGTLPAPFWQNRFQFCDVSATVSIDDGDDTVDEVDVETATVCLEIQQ
As to the kind of experiment: Leishmania donovani Ubiquitin Activating Enzyme (LdE1). The class given is functional. As to conditions: 30 µM.

Experiment [3] has as its target AMP-activated protein kinase, AMPK (Homo sapiens) (UniProt P54646+O43741+P54619+Q9UGJ0+Q9Y478+Q13131+Q9UGI9). As to the kind of experiment: AMP-dependent Kinase enzyme assay. An in vitro enzyme assay that detects ADP turnover that is directly proportional to AMPK activity. This uses naive AMPK that is activated during the assay with MK-8722. The experiment is classed as functional. The following applies: 30 µM.

In experiment [4] the target is Sialic acid-binding Ig-like lectin 9 (Homo sapiens) (UniProt Q9Y336). The experiment in a line: Hs-Siglec9 ALPHAscreen SOP 20170721. As to conditions: 10 µM. For orientation: In Alpha technology, singlet oxygen from a donor bead excites a nearby acceptor bead.
The subject of the next experiment is Trypanosoma cruzi. The experiment in a line: Trypanosoma cruzi phosphomannomutase and mannose-1-phosphate guanylyltransferase assay. The experiment is classed as functional. The following applies: 10 µM.
For experiment [5], the target named is T2, Arginase-2, mitochondrial (Homo sapiens) (UniProt P78540).
T2 sequence (whole entry): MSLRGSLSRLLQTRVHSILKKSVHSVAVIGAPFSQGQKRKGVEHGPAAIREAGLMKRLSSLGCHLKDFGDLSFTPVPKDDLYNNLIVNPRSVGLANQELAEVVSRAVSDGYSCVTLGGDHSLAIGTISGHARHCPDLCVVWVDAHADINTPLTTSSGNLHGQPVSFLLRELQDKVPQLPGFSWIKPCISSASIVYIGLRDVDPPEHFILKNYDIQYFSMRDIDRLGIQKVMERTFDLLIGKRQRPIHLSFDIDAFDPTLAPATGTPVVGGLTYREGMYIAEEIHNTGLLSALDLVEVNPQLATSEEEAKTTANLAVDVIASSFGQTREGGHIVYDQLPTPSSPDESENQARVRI
As to the kind of experiment: in vitro enzyme assay to detect the production of urea directly proportional to the activity of Arginase II. Further: in the data most compounds retested in dose-response had high values. The class given is functional. The following applies: 33.3 µM.

Experiment [6] addresses T3, Proteasome subunit beta (Trypanosoma cruzi) (UniProt O96673).
T3 sequence (whole entry): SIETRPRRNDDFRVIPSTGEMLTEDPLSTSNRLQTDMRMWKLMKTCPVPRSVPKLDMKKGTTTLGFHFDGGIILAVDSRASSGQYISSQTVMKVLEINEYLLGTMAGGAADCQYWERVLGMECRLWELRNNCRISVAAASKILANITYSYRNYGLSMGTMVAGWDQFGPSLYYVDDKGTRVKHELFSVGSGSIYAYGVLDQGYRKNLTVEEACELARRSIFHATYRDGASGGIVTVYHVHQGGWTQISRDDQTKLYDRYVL
As to the kind of experiment: Trypanosoma cruzi proteasome chymotrypsin-like activity (TcProtChymo) assay. Further: in the data most compounds retested in dose-response had high values. The experiment is classed as functional. The following applies: 9.37 µM.

The species named for a further experiment is Homo sapiens. As to the kind of experiment: To identify inhibition of the IFN signalling (Jak-Stat) pathway via expression of an eGFP reporter gene under the control of an IFN-stimulated response element (ISRE) containing MxA promoter. The class given is functional. The following applies: 30 µM. Background: A reporter such as luciferase makes a cellular process visible.

Experiment [7] concerns the target T4, Tyrosyl-tRNA synthetase, putative (Trypanosoma cruzi (strain CL Brener)) (UniProt Q4DSP6).
T4 sequence (whole entry): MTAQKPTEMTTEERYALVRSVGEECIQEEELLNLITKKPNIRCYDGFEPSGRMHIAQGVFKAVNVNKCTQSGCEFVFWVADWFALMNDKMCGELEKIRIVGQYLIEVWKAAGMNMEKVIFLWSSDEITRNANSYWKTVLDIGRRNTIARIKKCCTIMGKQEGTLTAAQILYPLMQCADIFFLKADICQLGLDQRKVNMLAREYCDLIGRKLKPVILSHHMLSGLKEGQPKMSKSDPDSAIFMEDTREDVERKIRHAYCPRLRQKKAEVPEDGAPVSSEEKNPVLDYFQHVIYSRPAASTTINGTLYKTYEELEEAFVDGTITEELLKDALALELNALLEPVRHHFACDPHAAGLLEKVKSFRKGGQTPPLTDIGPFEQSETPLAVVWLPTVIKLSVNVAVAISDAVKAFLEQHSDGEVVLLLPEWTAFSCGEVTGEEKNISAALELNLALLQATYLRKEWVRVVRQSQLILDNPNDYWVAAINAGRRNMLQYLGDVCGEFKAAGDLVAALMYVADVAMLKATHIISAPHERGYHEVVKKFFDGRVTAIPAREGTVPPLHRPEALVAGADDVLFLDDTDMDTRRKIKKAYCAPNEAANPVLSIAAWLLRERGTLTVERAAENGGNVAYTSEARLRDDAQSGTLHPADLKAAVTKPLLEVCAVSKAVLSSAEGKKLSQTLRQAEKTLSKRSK
The experiment in a line: Trypanosoma cruzi tyrosyl tRNA synthetase (TcYRS) _High Tyrosine SOP. Further: in the data most compounds retested in dose-response had high values. The experiment is classed as functional. As to conditions: 30 µM.

Experiment [8] has as its target T4, Tyrosyl-tRNA synthetase, putative (Trypanosoma cruzi (strain CL Brener)). As to the kind of experiment: Trypanosoma cruzi tyrosyl tRNA synthetase (TcYRS) SOP. The following applies: 30 µM. The class given is functional.
Experiment [9] addresses Chromo domain-containing protein 1 (Saccharomyces cerevisiae (strain ATCC 204508 / S288c) (Baker's yeast)) (UniProt P32657). The experiment in a line: ScCHD-1 Enzyme Inhibition Assay. Further: in the data most compounds retested in dose-response had high values. The class given is functional. The following applies: 30 µM.

SMILES strings stand for the structures. For some of these results: Measured potencies and affinities stand elsewhere.

Protein translocase subunit SecA (Escherichia coli (strain K12)), sequence (P10408 whole entry): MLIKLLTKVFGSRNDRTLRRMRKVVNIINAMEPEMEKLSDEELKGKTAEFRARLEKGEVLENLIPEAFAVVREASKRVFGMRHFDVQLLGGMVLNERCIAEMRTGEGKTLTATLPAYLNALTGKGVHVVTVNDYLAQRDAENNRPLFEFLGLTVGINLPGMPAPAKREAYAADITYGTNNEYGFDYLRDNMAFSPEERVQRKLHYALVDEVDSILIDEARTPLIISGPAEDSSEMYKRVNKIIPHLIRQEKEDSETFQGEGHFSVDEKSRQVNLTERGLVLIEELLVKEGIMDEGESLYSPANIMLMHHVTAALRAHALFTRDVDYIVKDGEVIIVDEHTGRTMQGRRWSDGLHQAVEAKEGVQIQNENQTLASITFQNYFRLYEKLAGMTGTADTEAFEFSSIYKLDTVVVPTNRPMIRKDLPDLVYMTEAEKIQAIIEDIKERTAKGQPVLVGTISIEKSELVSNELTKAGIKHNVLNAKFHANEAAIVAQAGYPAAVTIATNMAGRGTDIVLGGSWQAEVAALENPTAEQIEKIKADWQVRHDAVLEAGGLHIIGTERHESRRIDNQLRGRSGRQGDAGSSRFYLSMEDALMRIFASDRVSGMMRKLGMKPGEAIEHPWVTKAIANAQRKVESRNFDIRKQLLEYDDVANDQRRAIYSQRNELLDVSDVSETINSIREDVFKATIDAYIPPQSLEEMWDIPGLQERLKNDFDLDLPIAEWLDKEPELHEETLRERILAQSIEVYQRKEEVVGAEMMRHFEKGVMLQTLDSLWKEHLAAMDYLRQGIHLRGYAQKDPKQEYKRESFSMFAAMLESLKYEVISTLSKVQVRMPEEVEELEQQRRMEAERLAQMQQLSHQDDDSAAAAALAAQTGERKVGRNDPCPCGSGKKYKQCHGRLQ
Sialic acid-binding Ig-like lectin 9 (Homo sapiens), sequence (Q9Y336 whole entry): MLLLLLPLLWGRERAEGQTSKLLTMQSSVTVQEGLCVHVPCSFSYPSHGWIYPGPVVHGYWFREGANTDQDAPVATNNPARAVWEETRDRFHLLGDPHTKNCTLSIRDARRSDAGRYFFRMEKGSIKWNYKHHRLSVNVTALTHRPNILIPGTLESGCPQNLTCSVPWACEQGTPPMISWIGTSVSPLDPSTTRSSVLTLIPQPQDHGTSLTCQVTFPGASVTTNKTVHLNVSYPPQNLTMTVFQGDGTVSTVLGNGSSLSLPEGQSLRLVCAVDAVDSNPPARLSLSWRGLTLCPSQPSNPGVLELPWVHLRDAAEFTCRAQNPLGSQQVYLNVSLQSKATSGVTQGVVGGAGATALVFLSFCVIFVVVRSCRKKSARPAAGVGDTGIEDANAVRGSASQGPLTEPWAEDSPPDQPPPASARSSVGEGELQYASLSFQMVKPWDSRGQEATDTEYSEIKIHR
Chromo domain-containing protein 1 (Saccharomyces cerevisiae (strain ATCC 204508 / S288c) (Baker's yeast)), sequence (P32657 whole entry, the tested form may be a part): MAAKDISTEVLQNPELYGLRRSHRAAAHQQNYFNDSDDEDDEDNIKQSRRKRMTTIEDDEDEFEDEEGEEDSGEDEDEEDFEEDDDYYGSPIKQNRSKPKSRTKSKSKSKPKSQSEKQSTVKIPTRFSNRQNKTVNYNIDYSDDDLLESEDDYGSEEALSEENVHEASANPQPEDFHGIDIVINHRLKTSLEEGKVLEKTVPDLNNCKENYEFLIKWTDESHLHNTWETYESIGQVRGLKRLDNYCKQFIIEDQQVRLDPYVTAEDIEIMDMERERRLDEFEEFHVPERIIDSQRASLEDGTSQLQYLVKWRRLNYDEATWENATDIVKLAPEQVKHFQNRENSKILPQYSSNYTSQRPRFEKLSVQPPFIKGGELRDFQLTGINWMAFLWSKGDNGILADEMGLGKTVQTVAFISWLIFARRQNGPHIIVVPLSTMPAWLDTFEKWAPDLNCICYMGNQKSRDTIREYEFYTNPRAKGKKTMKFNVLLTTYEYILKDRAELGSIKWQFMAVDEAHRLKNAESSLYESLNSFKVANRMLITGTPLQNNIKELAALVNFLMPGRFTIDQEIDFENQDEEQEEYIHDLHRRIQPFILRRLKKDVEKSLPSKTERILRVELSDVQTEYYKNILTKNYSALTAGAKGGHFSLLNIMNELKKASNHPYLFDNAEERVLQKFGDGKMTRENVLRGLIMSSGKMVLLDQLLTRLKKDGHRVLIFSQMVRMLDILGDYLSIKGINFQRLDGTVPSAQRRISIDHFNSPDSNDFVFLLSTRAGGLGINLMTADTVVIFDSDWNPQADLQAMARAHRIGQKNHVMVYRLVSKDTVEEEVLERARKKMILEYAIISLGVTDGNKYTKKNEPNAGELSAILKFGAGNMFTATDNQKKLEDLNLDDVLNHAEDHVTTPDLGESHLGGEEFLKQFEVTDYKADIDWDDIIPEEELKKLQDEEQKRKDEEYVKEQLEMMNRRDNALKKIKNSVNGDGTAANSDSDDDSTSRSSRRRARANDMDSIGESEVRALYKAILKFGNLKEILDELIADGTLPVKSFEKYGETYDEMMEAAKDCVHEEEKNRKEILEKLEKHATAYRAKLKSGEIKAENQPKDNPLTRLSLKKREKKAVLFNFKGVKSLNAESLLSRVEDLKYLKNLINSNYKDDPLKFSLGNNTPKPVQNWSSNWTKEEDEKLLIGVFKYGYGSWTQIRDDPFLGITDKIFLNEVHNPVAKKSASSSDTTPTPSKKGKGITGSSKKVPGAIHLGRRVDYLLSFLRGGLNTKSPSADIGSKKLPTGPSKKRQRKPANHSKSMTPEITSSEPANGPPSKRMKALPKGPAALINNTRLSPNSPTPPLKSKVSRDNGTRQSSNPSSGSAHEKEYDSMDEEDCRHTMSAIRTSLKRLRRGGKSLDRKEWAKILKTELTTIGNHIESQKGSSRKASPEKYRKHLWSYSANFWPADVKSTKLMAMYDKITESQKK

In the case of `O=C(Cn1cnnn1)N1CCCCC1Cn1cccn1` (stereo not drawn), the Percent Effect is -4.89% in [1]; 5.06% in [2]; -3.21% in experiment [3]; -2.69% in experiment [4]; -6.52% in the experiment with Trypanosoma cruzi; -3.04% in experiment [5]. Moreover, the Percent Effect in [6] was 0.901%; in the experiment listed under Homo sapiens, 25.2%; in experiment [7], -3.45%; in experiment [8] it was -11.4%; in [9], -5.05%.
On to `NC(=O)C1CN(C(=O)Nc2ccccc2SC(F)(F)F)CCO1` (stereo not drawn), for which the Percent Effect was -2.59% in [1]; 10.8% in experiment [2]; -2.48% in experiment [3]; 12.1% in experiment [4]; 7.15% with Trypanosoma cruzi; -1.29% in experiment [5]. Further, the Percent Effect in experiment [6] is 4.31%; in the experiment listed under Homo sapiens, 9.57%; in experiment [7] it was 5.94%; in [8] it was 18.3%; in experiment [9], -7.87%.
Regarding `Cc1csc(C2CCCCN2C(=O)CN(C)C2CC2)n1` (stereo not drawn), the Percent Effect in experiment [1] was 1.03%; in experiment [2], -13.9%; in experiment [3] it was 0.541%; in experiment [4], -1.97%; in the experiment with Trypanosoma cruzi, 2.56%; in experiment [5] it was -2.37%. Also, the Percent Effect was 8.75% in experiment [6]; -15.9% in the experiment filed under Homo sapiens; 1.04% in experiment [7]; 5.06% in [8]; 9.83% in experiment [9].
Regarding `COc1ncccc1C(=O)N1CC[C@H]2C[C@@H](C)O[C@@H]2C1`, the Percent Effect was -0.702% in [1]; 17.3% in experiment [2]; 0.286% in experiment [3]; -4.21% in [4]; -0.589% in the experiment on Trypanosoma cruzi; -6.51% in experiment [5]. Besides, the Percent Effect is 15.5% in experiment [6]; -1.15% in the experiment listed under Homo sapiens; 3.17% in [7]; 10.3% in experiment [8]; -9.15% in experiment [9].
For `CCc1ncc(CNC2CC(=O)N(CCc3cccc(Cl)c3)C2)cn1` (stereo not drawn), the Percent Effect was -5.45% in [1]; 13.7% in experiment [2]; -3.73% in [3]; 5.67% in experiment [4]; 7.54% in the experiment with Trypanosoma cruzi; -3.59% in experiment [5]. Besides, the Percent Effect in experiment [6] is 6.76%; in the experiment listed under Homo sapiens it was 0.221%; in [7], 6.25%; in experiment [8] it was 11.1%; in experiment [9], -2.3%.
Take `CN(C)CCn1c(=O)oc2ccc(NC(=O)C3CCCO3)cc21` (stereo not drawn): the Percent Effect is -6.72% in [1]; 5.33% in [2]; -5.94% in [3]; 4.64% in [4]; -1.85% with Trypanosoma cruzi; 1.56% in experiment [5]. In addition, the Percent Effect was 6.8% in experiment [6]; 5.49% in the experiment listed under Homo sapiens; 8.2% in [7]; 11.1% in experiment [8]; -5.1% in experiment [9].
As to `CCNC(=O)N1CCC2(C1)c1ccccc1S(=O)(=O)N2CCC(C)C` (stereo not drawn), the Percent Effect in experiment [1] was -3.49%; in [2], 5.33%; in experiment [3] it was 5.91%; in [4], -1.77%; in the experiment with Trypanosoma cruzi, 5.99%; in [5] it was -52.5%. Also, the Percent Effect in experiment [6] is 5.3%; in the experiment filed under Homo sapiens, -14.8%; in experiment [7], 1.04%; in experiment [8], 0%; in experiment [9] it was -0.42%.
As to `CCc1nc(CN2CCCN(Cc3cnn(C)c3)CC2)no1`, the Percent Effect in experiment [1] is 2.29%; in experiment [2], 5.48%; in [3] it was -1.06%; in [4] it was 0.0732%; with Trypanosoma cruzi it was -2.35%; in [5], 0%. Also, the Percent Effect in experiment [6] is 17.2%; in the experiment listed under Homo sapiens, 3.79%; in experiment [7], 4.3%; in experiment [8], 12.5%; in [9], -13.7%.
